HepG2 tox = counter-screen for TGF-b inhibitors: cytotoxicity in HepG2 cells; HepG2 CAGA-GFP viability, ATP luminescence, 18 h; Potency, µM (top dose mostly 46.1 µM), inactives show at the highest dose activity change, negative = cytotoxicity, hits mostly cytotoxic; 410,000 tested, 0.76% active; note: potency is the fitted concentration of half-maximal effect
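HepG2 CAGA-GFP cells (1000/well, DMEM with 1% FBS) received compound, then TGF-beta at 500 pg/mL final, and were incubated 18 hours at 37 degrees C. Viability was read by CellTiter-Glo luminescence. Media-only wells were set as complete cell-killing and DMSO as no toxicity.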
TDP1 block = blocks human tyrosyl-DNA phosphodiesterase 1 | Q9NUW8 | recombinant TDP1, AlphaScreen DNA substrate cleavage | Potency, µM (series often up to 130 µM), for the others: at the highest dose activity change, negative = inhibition, hits mostly inhibitors | 350,000 tested, 0.28% active | AID 485290; note: potency is the fitted concentration of half-maximal effect; % is set by controls: 0 for no effect and ±100 for the full control effect; nearly all actives have a fitted effect of over 40% in size
Target sequence (Q9NUW8 whole entry, looked up): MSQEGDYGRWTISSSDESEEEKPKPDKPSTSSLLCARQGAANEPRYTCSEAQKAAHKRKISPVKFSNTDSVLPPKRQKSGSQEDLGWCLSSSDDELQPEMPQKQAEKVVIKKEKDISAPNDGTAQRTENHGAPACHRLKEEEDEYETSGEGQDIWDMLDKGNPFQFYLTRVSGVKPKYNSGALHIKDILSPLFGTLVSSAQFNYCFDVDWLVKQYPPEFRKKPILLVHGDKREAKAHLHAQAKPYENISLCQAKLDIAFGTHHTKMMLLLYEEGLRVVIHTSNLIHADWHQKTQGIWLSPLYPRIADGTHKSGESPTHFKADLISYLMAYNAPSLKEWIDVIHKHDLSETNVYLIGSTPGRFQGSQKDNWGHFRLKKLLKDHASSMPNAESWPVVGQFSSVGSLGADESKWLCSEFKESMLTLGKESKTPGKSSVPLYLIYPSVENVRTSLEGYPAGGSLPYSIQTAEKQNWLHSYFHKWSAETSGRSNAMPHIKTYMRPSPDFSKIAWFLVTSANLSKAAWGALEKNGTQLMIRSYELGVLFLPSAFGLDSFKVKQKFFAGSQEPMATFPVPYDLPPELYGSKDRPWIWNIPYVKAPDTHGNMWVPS
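Recombinant human Tdp1 (E. coli-expressed, 1 nM final) preincubated with compounds 15 min at room temperature, then 5'-biotin/3'-phosphotyrosine-FITC DNA substrate (15 nM final) added for 5 min. AlphaScreen beads (10 ug/ml final) added 10 min; cleavage lowers signal.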
IL-1B inflam inh = inflammasome signaling inhibition, IL-1 beta readout; THP-1 LPS/ATP IL-1B secretion, AlphaLISA, 16 h; stronger effect = lower value; activity change, % at 57.5 µM; 360,000 tested, 4.7% active; AID 743279; in the data active = activity change below about -50%; inconclusive = mostly about -30% to -49%; note: % is set by controls: 0 for no effect and ±100 for the full control effect
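Secreted IL-1B measured by AlphaLISA bead assay after 16 h compound exposure of THP-1 cells; compounds (final up to 57.5 uM) added 1 h before LPS (250 ng/mL) and ATP (1.25 mM) stimulation; lower signal means less secretion.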
TDP1 cell noCPT = qHTS for Inhibitors of human tyrosyl-DNA phosphodiesterase 1 (TDP1): qHTS in cells in absence of CPT | DT40 Tdp1-/- hTDP1 cells, no CPT, ATP luminescence, 48 h | 420,000 tested, 15% active | Potency, µM (top dose mostly 46.2 µM), inactives show top-dose activity change, negative = growth inhibition, usual class: inhibitors; note: potency is the fitted concentration of half-maximal effect; % is set by controls: 0 for no effect and ±100 for the full control effect; nearly all actives have a fitted effect of over 55% in size
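Growth of hTDP1-complemented DT40 Tdp1-knockout cells is measured by ATP luminescence after at least 48 hr compound exposure at 37 °C, with DMSO substituting for the 20 nM CPT used in the parallel screen.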
TGFb SMAD3 inh = TGF-b pathway inhibition; Potency, µM (top dose mostly 46.1 µM), for inactives: at the highest dose activity, negative = inhibition, most hits filed as inhibitors; HepG2 CAGA-GFP TGF-b/SMAD3 reporter, GFP fluorescence, 18 h; TGF-beta stimulated, 500 pg/mL final; 410,000 tested, 1.2% active; AID 588855; note: potency is the fitted concentration of half-maximal effect; % is set by controls: 0 for no effect and ±100 for the full control effect; nearly all actives have a fitted effect of over 65% in size
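TGF-beta reporter screen: HEPG2 CAGA-GFP, 1% FBS, 500 pg/mL TGF-beta final, 18 h; per-cell GFP summed per well; curves fitted and categorized by class.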
TDP1 cell CPT = DT40-hTDP1 cell growth loss with CPT | Potency, µM (titrated, usually from 46.2 µM), without a hit: at the highest dose activity change, negative = growth inhibition, actives largely listed as inhibitors | chicken DT40 Tdp1-/-;hTDP1 cells + 20 nM CPT, ATP luminescence, 48 h | 420,000 tested, 12% active; note: potency is the fitted concentration of half-maximal effect; % is set by controls: 0 for no effect and ±100 for the full control effect; nearly all actives have a fitted effect of over 55% in size
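Chicken DT40 Tdp1-/- cells stably complemented with human TDP1 were seeded at 400 cells/well in medium containing 20 nM camptothecin, exposed to pin-transferred compounds, and grown at 37 °C for at least 48 hr. Viability was read as ATP luminescence.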
Active calls of the source: *; ? = inconclusive; / = no result given; ! = repeats disagree; [ ] = another dose, or the depositor's remark. The list is not random: actives were taken first. Their share in the collection is about 18%. Unless noted, calls come from the whole dose curve; as a rule, active = well fitted curve in the direction sought with a large enough effect; inconclusive = small, poorly fitted or top-dose-only effect, or another doubt; inactive = no such curve, though single readings can be large; an effect the other way counts as inactive or inconclusive.

SMILES	HepG2 tox	TDP1 block	IL-1B inflam inh	TDP1 cell noCPT	TGFb SMAD3 inh	TDP1 cell CPT
Cc1ccc(N2CCN(C(=O)c3nn(C)c4c3CS(=O)(=O)c3ccccc3-4)CC2C)cc1 (stereo not drawn)	-16.9%	6.3%	-28.9	?	?	20.6µM*!
COc1ccc(NC(=O)C2CC2)cc1S(=O)(=O)N1CCOCC1	-1.6%	-0.3%	-1.2	-12.2%	30.8%	3.6%
O=C(CC1(O)C(=O)N(Cc2cccc3ccccc23)c2ccccc21)c1cccnc1 (stereo not drawn)	-11.9%	-3.9%	30.2	0.82µM*	-18.9%	0.92µM*
CC1(C(=O)NS(=O)(=O)c2ccc(Cl)cc2)CCN1C(=O)Cc1cccs1 (stereo not drawn)	4.3%	/	28.0	-4.0%	5.2%	3.7%
CCc1ccc(Nc2nnc(SCC(=O)Nc3sccc3C(N)=O)s2)cc1	-1.9%	-1.1%	-1.6	?	10µM*	?
CCC1(CC)Cc2ccccc2C(N)=C1C#N	-53.9%	2.5%	23.3	20.6µM*	1.4%	20.6µM*
COCCCNC(=O)C[C@H]1C[C@H](C(=O)N2CCOCC2)[C@@]2(CCC3CCCC3)c3[nH]c4ccc(Cl)cc4c3CCN2C1=O	0.4%	0.2%[56.1 µM]	-1.9	?	-2.6%	20.6µM*
COc1ccc(NC(=O)Nc2cc(C)ccc2F)cc1	-28.2%	-1.8%	?	-1.8%	0.1%	3.0%
O=c1[nH]c(CSc2cccc[n+]2[O-])nc2ccccc12	-48.0%	4.1%	62.9	?	?	10.3µM*
Cc1ccc2c(c1)C/C(=C/c1ccc(N(C)C)cc1)C2=O	-20.9%	/	/	?	14.7%	?
COc1ccc(NC(=O)Cn2nc(SC)c(S(=O)(=O)c3ccc(C)cc3)c2N)cc1OC	-22.2%	0.0%	/	-22.2%	?	-7.4%
Cc1cc(C)n2nc(C(=O)Nc3cccc(S(=O)(=O)N4CCCC4)c3)nc2n1	-3.0%	-3.1%	-10.4	-4.5%	9.6%	2.2%
Cc1c(O)ccc(/C=N/Nc2nc(-c3cccnc3)nc3ccccc23)c1O	6.31µM*	2.6%	-19.4	3.66µM*	?	5.17µM*
Cc1ccc(C)c(NS(=O)(=O)c2cc(C(=O)NCc3ccncc3)ccc2C)c1	-27.7%	6.1%[56.1 µM]	0.0	?	-19.7%	-29.4%
Cn1c2cc(C#N)sc2c2cnn(Cc3ccccc3F)c(=O)c21	/	0.0%	/	/	/	/
Cc1ccc(CN2C(=O)C(C)Nc3ncnc(N4CCN(c5ccccn5)CC4)c32)cc1 (stereo not drawn)	-12.0%	-0.2%	-2.4	18.4µM*	-1.1%	?
Cc1cccc(NC(=O)c2ccccc2SCc2ccc(F)cc2)n1	-18.4%	-5.6%	15.8	14.6µM*	-17.8%	?
O=c1ccc2cc(S(=O)(=O)NCc3ccc(Cl)cc3)ccc2[nH]1	-11.8%	9.1%	/	-23.9%	-2.3%	-20.0%
COc1ccc(-c2nc3nc(C)cc(Nc4cccc(C(F)(F)F)c4)n3n2)cc1	-17.9%	/	/	-17.0%	4.6%	2.0%
CCOc1ccc(NC(=O)Cn2cc(C(=O)c3ccc(F)cc3)c(=O)c3cc4c(cc32)OCO4)cc1	-2.9%	1.3%	/	-26.9%	-19.3%	-27.6%
Cc1ccc(OCC(O)CN2CCN(Cc3ccc4c(c3)OCO4)CC2)cc1C (stereo not drawn)	-15.0%	5.9%	14.3	?	0.7%	-10.1%
OC1(c2cccs2)CN(c2ccccc2)C2=[N+]1CCCC2 (stereo not drawn)	9.9%	3.5%	-86.7*	-3.9%	-13.2%	-0.7%
O=C(Nc1cnn(C23CC4CC(CC(C4)C2)C3)c1)c1cc(-c2ccccc2)on1	7.4%	6.5%	-16.0	20.6µM*	4.5%	23.1µM*
NC(c1ccccc1)c1csc(Nc2cc(Oc3ccccc3)ncn2)n1 (stereo not drawn)	11.2µM*	/	-77.1*	16.4µM*	?	18.4µM*
Cc1ccc2nc(SCC(=O)N3CCC(C)CC3)nc(=O)n2c1	6.0%	-9.2%	0.0	-15.3%	9.6%	?
SMILES	HepG2 tox	TDP1 block	IL-1B inflam inh	TDP1 cell noCPT	TGFb SMAD3 inh	TDP1 cell CPT
CC(C)C(N)c1csc(Nc2ccc(C(=O)NCCCO)cn2)n1 (stereo not drawn)	-3.1%	/	5.9	-6.4%	-0.1%	-1.3%
Cc1ccc(C(=O)c2cn(CC(=O)Nc3ccc(C)cc3Cl)c3nc(C)ccc3c2=O)cc1	-0.6%	-1.1%	/	23.1µM*	-0.5%	10.3µM*
O=C(CCS(=O)(=O)c1ccccc1)Nc1nc(-c2ccccn2)cs1	-23.9%	/	-7.1	13µM*	?	18.4µM*
Cc1cc(C)nc(S[C@H]2C[C@@H](C(=O)N3CCN(c4ccccc4F)CC3)N(Cc3ccccc3F)C2)n1	/	/	/	-21.0%	/	-21.4%
C=CC[C@H](CC(=O)N(CCO)Cc1ccccc1)C(=O)N[C@@H](COC(=O)[C@@H](CC=C)CC(=O)OC(C)(C)C)Cc1c[nH]c2ccccc12	-21.2%	3.9%	?	?	?	?
Oc1ccc(CN2CCCc3ccccc32)c2cccnc12	-26.9%	9.3%	34.1	4.61µM*	?	3.66µM*
COc1cccc(CNC(=O)c2c(OC)cc(=O)n3c2CCN(C(=O)C2=C(C)OCCO2)CC3)c1	/	/	/	-3.9%	/	6.6%
CCOC(=O)c1c(NC(=O)c2cc(-c3ccccc3OC)on2)sc(C)c1C	-8.9%	-4.5%	/	5.0%	7.3%	-2.4%
Cc1cc(NC(=O)c2ccoc2C)ccc1Br	-50.9%	3.0%	?	-24.6%	15.8µM*	?
Cc1ccc(-n2c(COc3ccccc3)nnc2SCC(=O)O)cc1	4.7%	/	-3.9	-3.9%	2.2%	-4.1%
Cc1ccc(S(=O)(=O)Nc2cccc(C(=O)NCC(c3ccco3)N3CCCC3)c2)cc1F (stereo not drawn)	1.4%	/	-27.4	?	2.2%	?
COC(=O)[C@@]1(Cc2ccc(OC)cc2)[C@H]2c3cc(C(=O)N(C)C)n(CCc4ccc(O)c(OC)c4)c3C[C@H]2CN1C(=O)c1ccccc1	/	7.5%	/	/	/	/
O=C(NC(=S)Nc1ccc(CN2CCOCC2)cc1)c1ccc2c(c1)OCCO2	-3.9%	5.2%	?	14.6µM*	?	?
O=C(C#Cc1ccccc1)c1ccc([N+](=O)[O-])cc1	39.4%	7.0%	-96.6*	0.92µM*	?	0.651µM*
Cn1c(=O)c2c(ncn2CC(=O)OCC(=O)Nc2cccc(C#N)c2)n(C)c1=O	-20.5%	/	6.1	0.2%	-4.5%	-22.4%
CN(C)CCCN(C(=O)c1ccc(Cl)s1)c1nc2cc3c(cc2s1)OCO3	-95.2%	4.8%	-98.2*	?	?	?
CCOC(=O)c1c(CN2CCC(C)CC2)n(C)c2cc(Br)c(OC)cc12	-26.8%	/	-13.0	16.4µM*	-9.2%	?
COc1ccc(-n2c(-c3ccc(Cl)cc3)c[n+]3c2CCc2ccccc2-3)cc1	-20.1%	2.5%	-54.9*	2.31µM*	-16.5%	2.91µM*
O=C1C[C@@H](O)[C@@H](O)[C@H]2[C@@H]3C(=O)N(Cc4ccccc4)C(=O)[C@@H]3CC[C@H]12	/	0.5%[21 µM]	/	/	/	/
O=C(C#Cc1ccccc1)c1ccccc1	12.6µM*	/	-108.2*	0.581µM*	10µM*	0.731µM*
